Measurements reported in PubChem BioAssay (EPA / NIEHS).
Where “and” joins values, the source holds several entries; their conditions need not be identical. Equal entries are not always repeated. More than one record can exist for a structure, and the calls need not agree. Calls of active or inactive are those of the source. Rule for the calls: active = hit-call score of the fitted dose curve at least 0.9, where 1 is the maximum; inactive = score below 0.9.

How the values were obtained:
[1] = read-out: Vascular endothelial growth factor receptor 2 (Homo sapiens) (UniProt P35968); test: BSK_4H_VEGFRII: BioMAP Diversity Plus: 4H Assay for Vascular endothelial growth factor receptor 2 (VEGFR2) Biomarker Activity (AID 2283031); details: primary human endothelial cells (HUVEC); actives raise or lower the signal;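 for AC50: cell-surface VEGFR2 protein level quantified by ELISA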
In short: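 Measured by ELISA after 24 h of compound treatment: VEGFR2 on primary human umbilical vein endothelial cells, fitted in both directions relative to DMSO. Parallel cultures received SRB staining (560 nm) for overt cytotoxicity.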

[2] = read-out: Human Leukocyte Antigen - DR isotype (HLADR), HLA-DRA (gene 3122); test: BSK_BE3C_HLADR: BioMAP Diversity Plus: BE3C Assay for Human Leukocyte Antigen - DR isotype (HLADR) Biomarker Activity (AID 2283032); details: primary human bronchial epithelial cells; actives raise or lower the signal
In short: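 ELISA read-out of HLA-DR on human lung bronchial epithelial primary cells, measured 24 h post-dosing. Both increases and decreases were scored relative to DMSO vehicle.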

[3] = read-out: Vascular cell adhesion molecule 1 (VCAM1), VCAM1 (gene 7412); test: BSK_4H_VCAM1: BioMAP Diversity Plus: 4H Assay for Vascular cell adhesion molecule 1 (VCAM1) Biomarker Activity (AID 2283033); details: primary human endothelial cells (HUVEC); actives raise or lower the signal
In short: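 ELISA read-out of VCAM-1 on human umbilical vein endothelium 24 hours after chemical dosing; gain or loss of signal was fitted relative to DMSO, with sulforhodamine B staining of parallel cultures flagging overt cytotoxicity.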

[4] = read-out: Interferon-gamma inducible Protein 10 (IP10), CXCL10 (gene 3627); test: BSK_BE3C_IP10: BioMAP Diversity Plus: BE3C Assay for Interferon-gamma inducible Protein 10 (IP10) Biomarker Activity (AID 2283034); details: primary human bronchial epithelial cells; actives raise or lower the signal
In short: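 Chemical is dosed onto human lung bronchial epithelial primary cells, cultures are incubated 24 h, and IP-10 is then quantified by ELISA. Gain or loss of signal is fitted in both directions relative to DMSO.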

[5] = read-out: Monokine induced gamma interferon (MIG), CXCL9 (gene 4283); test: BSK_BE3C_MIG: BioMAP Diversity Plus: BE3C Assay for Monokine induced gamma interferon (MIG) Biomarker Activity (AID 2283035); details: primary human bronchial epithelial cells; actives raise or lower the signal
In short: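 ELISA read-out of MIG in human lung bronchial epithelial primary cultures, 24 h post-dosing. Bidirectional curve fit vs DMSO baseline.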

[6] = read-out: Transforming growth factor beta 1 (TGFb1), TGFB1 (gene 7040); test: BSK_BE3C_TGFb1: BioMAP Diversity Plus: BE3C Assay for Transforming growth factor beta 1 (TGFb1) Biomarker Activity (AID 2283036;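 note: TGF-b1 protein level measured by ELISA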); details: primary human bronchial epithelial cells; actives raise or lower the signal
In short: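 Primary human lung bronchial epithelial cells; compound exposure 24 h; TGF-b1 by ELISA; bidirectional fit, DMSO baseline. Parallel SRB total-protein staining for cytotoxicity.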

[7] = read-out: Plasminogen activator inhibitor-1 (PAI1), SERPINE1 (gene 5054); test: BSK_BE3C_PAI1: BioMAP Diversity Plus: BE3C Assay for Plasminogen activator inhibitor-1 (PAI1) Biomarker Activity (AID 2283037); details: primary human bronchial epithelial cells; actives raise or lower the signal
In short: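 Primary human lung bronchial epithelial cells; chemical dosing; 24 h; PAI-1 measured by ELISA; bidirectional fit referenced to DMSO as negative control.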

[8] = read-out: Urokinase-type plasminogen activator receptor (uPAR), PLAUR (gene 5329); test: BSK_BE3C_uPAR: BioMAP Diversity Plus: BE3C Assay for Urokinase-type plasminogen activator receptor (uPAR) Biomarker Activity (AID 2283039); details: primary human bronchial epithelial cells; actives raise or lower the signal
In short: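 Human bronchial epithelial primary cells; chemical exposure 24 h; uPAR by ELISA; bidirectional fit vs DMSO control.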

[9] = read-out: Interleukin-6 (IL6), IL6 (gene 3569); test: BSK_CASM3C_IL6: BioMAP Diversity Plus: CASM3C Assay for Interleukin-6 (IL6) Biomarker Activity for (AID 2283040); details: primary human coronary artery smooth muscle cells; actives raise or lower the signal
[10] = read-out: Tissue plasminogen activator (tPA), PLAT (gene 5327); test: BSK_BE3C_tPA: BioMAP Diversity Plus: BE3C Assay for Tissue plasminogen activator (tPA) Biomarker Activity (AID 2283041); details: primary human bronchial epithelial cells; actives raise or lower the signal
In short: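 Primary human lung bronchial epithelial cultures receive test chemical; after 24 h, tPA is quantified by ELISA, and gain or loss of signal is fitted bidirectionally relative to DMSO baseline.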

[11] = read-out: Interleukin-8 (IL8), CXCL8 (gene 3576); test: BSK_CASM3C_IL8: BioMAP Diversity Plus: CASM3C Assay for Interleukin-8 (IL8) Biomarker Activity (AID 2283042); details: primary human coronary artery smooth muscle cells; actives raise or lower the signal;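 note: IL-8 protein level quantified by ELISA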
[12] = read-out: Human Leukocyte Antigen - DR isotype (HLADR), HLA-DRA (gene 3122); test: BSK_CASM3C_HLADR: BioMAP Diversity Plus: CASM3C Assay for Human Leukocyte Antigen - DR isotype (HLADR) Biomarker Activity (AID 2283043); details: primary human coronary artery smooth muscle cells; actives raise or lower the signal;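 note: cell-surface HLA-DR protein level quantified by ELISA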
[13] = read-out: Macrophage colony-stimulating factor (MCSF), CSF1 (gene 1435); test: BSK_CASM3C_MCSF: BioMAP Diversity Plus: CASM3C Assay for Macrophage colony-stimulating factor (MCSF) Biomarker Activity (AID 2283044); details: primary human coronary artery smooth muscle cells; actives raise or lower the signal;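 note: M-CSF protein amount quantified by ELISA after 24 h exposure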
[14] = read-out: Low-density lipoprotein receptor (LDLR), LDLR (gene 3949); test: BSK_CASM3C_LDLR: BioMAP Diversity Plus: CASM3C Assay for Low-density lipoprotein receptor (LDLR) Biomarker Activity (AID 2283045); details: primary human coronary artery smooth muscle cells; actives raise or lower the signal;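 note: LDLR protein level on the cell surface quantified by ELISA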
[15] = read-out: Monocyte Chemoattractant Protein-1 (MCP1), CCL2 (gene 6347); test: BSK_CASM3C_MCP1: BioMAP Diversity Plus: CASM3C Assay for Monocyte Chemoattractant Protein-1 (MCP1) Biomarker Activity (AID 2283046); details: primary human coronary artery smooth muscle cells; actives raise or lower the signal;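 note: MCP-1 level quantified by ELISA 24 h after dosing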
[16] = BSK_CASM3C_Proliferation: Cell Proliferation Assessment in the BioMAP Diversity Plus: CASM3C Assay (AID 2283047); details: primary human coronary artery smooth muscle cells;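 note: sulforhodamine B total protein stain as relative cell number at 560 nm; sub-confluent cells exposed 48 h before staining; fitted both ways against DMSO so gain or loss of cell number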
[17] = read-out: Monokine induced gamma interferon (MIG), CXCL9 (gene 4283); test: BSK_CASM3C_MIG: BioMAP Diversity Plus: CASM3C Assay for Monokine induced gamma interferon (MIG) Biomarker Activity (AID 2283048); details: primary human coronary artery smooth muscle cells; actives raise or lower the signal;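 note: MIG protein level measured by ELISA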
[18] = read-out: serum amyloid A (SAA), SAA1 (gene 6288); test: BSK_CASM3C_SAA: BioMAP Diversity Plus: CASM3C Assay for serum amyloid A (SAA) Biomarker Activity (AID 2283049); details: primary human coronary artery smooth muscle cells; actives raise or lower the signal;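 note: SAA protein level quantified by ELISA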
[19] = BSK_CASM3C_SRB: Viability Assessment in the BioMAP Diversity Plus: CASM3C Assay (AID 2283050); details: primary human coronary artery smooth muscle cells;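 note: total protein by SRB staining as cytotoxicity measure in parallel cultures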
[20] = read-out: urokinase plasminogen activator (uPA), PLAU (gene 5328); test: BSK_BE3C_uPA: BioMAP Diversity Plus: BE3C Assay for urokinase plasminogen activator (uPA) Biomarker Activity (AID 2283038); details: primary human bronchial epithelial cells; actives raise or lower the signal;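 note: uPA protein level quantified by ELISA in cell cultures; uPA read one day after compound addition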
In short: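 ELISA for uPA on human primary bronchial epithelial cultures 24 h post-treatment, gain or loss against DMSO. Parallel SRB staining (0.1% after 10% TCA fixation, 560 nm) assessed overt cytotoxicity.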

Measured: AC50

CCOC(=O)C(Cl)Cc1cc(-n2nc(C)n(C(F)F)c2=O)c(F)cc1Cl (stereo not given)
inactive: [1] | [2] | [3] | [4] | [5] | [6] | [7] | [8] | [9] | [10] | [11] | [12] | [13] | [14] | [15] | [16] | [17] | [18] | [19]

CC(C)Oc1cc(-n2nc(C(C)(C)C)oc2=O)c(Cl)cc1Cl
inactive: [5] | [6] | [8] | [9] | [10] | [11] | [12] | [13] | [14] | [15] | [17] | [18] | [19]
active: [1] 32.9 µM | [2] 27.4 µM | [3] 28.2 µM | [4] 33.9 µM | [7] 20 µM | [16] 29 µM

CC1COC(Cn2cncn2)(c2ccc(Oc3ccc(Cl)cc3)cc2Cl)O1 (stereo not given)
inactive: [1] | [6] | [9] | [11] | [12] | [13] | [14] | [15] | [17] | [18] | [19]
active: [2] 20 µM | [3] 32.2 µM | [4] 31.7 µM | [5] 29.3 µM | [7] 20 µM | [8] 30.3 µM | [10] 27.4 µM | [16] 27.8 µM

CCON=C(CC)C1=C(O)CC(c2c(C)cc(C)cc2C)CC1=O (stereo not given)
inactive: [1] | [2] | [3] | [4] | [5] | [6] | [7] | [8] | [9] | [10] | [11] | [12] | [13] | [14] | [15] | [16] | [17] | [18] | [19]

CCCCOC(=O)c1ccccc1C(=O)OCCCC
active: [13] 0.767 µM | [16] 34.9 µM
inactive: [1] | [2] | [3] | [4] | [5] | [6] | [7] | [20] | [8] | [9] | [10] | [11] | [12] | [13] | [14] | [15] | [16] | [17] | [18] | [19]

COC(=O)c1ccccc1C(=O)OC
inactive: [1] | [2] | [3] | [4] | [5] | [6] | [7] | [8] | [9] | [10] | [11] | [12] | [13] | [14] | [15] | [16] | [17] | [18] | [19]

CCOc1cc(Oc2ccc(C(F)(F)F)cc2Cl)ccc1[N+](=O)[O-]
inactive: [1] | [3] | [4] | [5] | [6] | [7] | [20] | [8] | [9] | [10] | [11] | [12] | [13] | [14] | [15] | [17] | [18] | [19]
active: [2] 9.39 µM | [16] 20 µM

CO/C=C(/C(=O)OC)c1ccccc1Oc1cc(Oc2ccccc2C#N)ncn1
inactive: [1] | [5] | [6] | [7] | [8] | [9] | [10] | [11] | [12] | [13] | [14] | [15] | [16] | [17] | [18] | [19]
active: [1] 21.1 µM | [2] 16.5 µM [middle of 4 runs] | [4] 21.1 µM and 26.1 µM | [7] 21.1 µM | [9] 15.8 µM and 21.1 µM | [10] 28.2 µM | [15] 30.7 µM and 37.9 µM and 37.6 µM | [16] 13.5 µM and 27.1 µM and 13.9 µM

CCCCC(CC)COC(=O)c1ccccc1C(=O)OCC(CC)CCCC (stereo not given)
inactive: [1] | [2] | [3] | [4] | [5] | [6] | [7] | [20] | [8] | [10] | [11] | [12] | [13] | [14] | [15] | [16] | [17] | [18] | [19]
active: [9] 7.31 µM

CCCC1COC(Cn2cncn2)(c2ccc(Cl)cc2Cl)O1 (stereo not given)
inactive: [1] | [2] | [3] | [4] | [5] | [6] | [7] | [8] | [9] | [10] | [11] | [12] | [13] | [14] | [15] | [16] | [17] | [18] | [19]

CCNc1nc(Cl)nc(NC(C)C)n1
inactive: [1] | [2] | [3] | [4] | [5] | [6] | [7] | [20] | [8] | [9] | [10] | [11] | [12] | [13] | [14] | [15] | [16] | [17] | [18] | [19]
